Source: PubChem BioAssay (NCI)
About 83,000 compounds went through this panel and 20% of them were active in at least one assay; those are over-represented in the sample as a whole.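 The endpoint reported here, percent growth, reads 100 for growth as untreated, 0 for no net growth and -100 for all cells dead.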 Values without a mark were called inactive. Calls of active or inactive are those of the source. How the source made its calls: active means growth percent below 10; inactive means the rest.

What was measured:
Assay in all cases: NCI-60 one-dose screen, 48 h (100 = growth as untreated, 0 = no growth, -100 = all killed)
Conditions in all cases: 10 µM unless noted
SR leukemia = system: SR leukemia
RPMI-8226 leukemia = system: RPMI-8226 leukemia
OVCAR-5 ovarian = system: OVCAR-5 ovarian
OVCAR-4 ovarian = system: OVCAR-4 ovarian
SK-OV-3 ovarian = system: SK-OV-3 ovarian
IGROV1 ovarian = system: IGROV1 ovarian
OVCAR-3 ovarian = system: OVCAR-3 ovarian
HS 578T breast = system: HS 578T breast
NCI/ADR-RES ovarian = system: NCI/ADR-RES ovarian
OVCAR-8 ovarian = system: OVCAR-8 ovarian

SMILES	growth (SR leukemia)	growth (RPMI-8226 leukemia)	growth (OVCAR-5 ovarian)	growth (OVCAR-4 ovarian)	growth (SK-OV-3 ovarian)	growth (IGROV1 ovarian)	growth (OVCAR-3 ovarian)	growth (HS 578T breast)	growth (NCI/ADR-RES ovarian)	growth (OVCAR-8 ovarian)
O=c1[nH]c2ccc(Cl)cc2cc1CSc1nccc(-c2ccc(Cl)cc2)n1	88.6%	71.3%	66.4%	38.9%	69.2%	59.3%	86.6%	33.8%	56.7%	–
CCOC(=O)C1=C(N)N(c2ccccc2)C2=C(C(=O)CC(C)(C)C2)C1c1cccc(Cl)c1Cl (stereo unspecified)	56.3%	50.7%	87.6%	65.8%	82%	83.6%	87.4%	–	51%	–
CCN1C(=O)N(CC)C2NNC(Sc3c(C(=O)O)c4ccccc4n(C4CCCC4)c3=O)=NC21 (stereo unspecified)	22.4%	24.8%	38.4%	61.8%	32.8%	29.6%	-32.5% (active)	7.18% (active)	25.1%	–
COc1ccc(C2=NN(c3ccccc3)C(c3ccc(OC)c(OCc4ccccc4)c3)C2)cc1OC (stereo unspecified)	104%	107%	–	89.8%	93.4%	84.1%	106%	97.7%	103%	96.3%
CCN(CC)c1ccc(/C=N/Nc2nc(-c3ccc(C)cc3)cs2)c(O)c1	92.9%	74.3%	93.2%	89.7%	108%	96.3%	92.1%	108%	92.5%	–
Clc1ccc(-c2ccc(OCCCN3CCN(c4ccncc4)CC3)cc2)cc1	-21.2% (active)	-9.75% (active)	–	64.7%	58%	93.7%	67.4%	82.5%	49.7%	86.3%
COc1ccc2cc([C@H](C)C(=O)N/N=C/c3ccc(Br)cc3)ccc2c1	87.3%	105%	100%	100%	97.7%	102%	114%	–	98.2%	–
CC(=O)Oc1ccccc1C(=O)[Se]CC(=O)Nc1cccc(C(F)(F)F)c1	31.2%	35.6%	-30.9% (active)	39.6%	0.121% (active)	-64.9% (active)	-12% (active)	–	-63.8% (active)	–
O=c1[nH]n(C(=S)N/N=C/c2ccccc2Cl)c(=O)c2ccccc12	-13.8% (active)	-1.71% (active)	–	33%	23.4%	7.53% (active)	24%	–	-9.23% (active)	4.91% (active)
COc1cccc(-c2c(C#N)c(-c3ccc(Cl)cc3)nc3n[nH]c(-c4ccc(Cl)cc4)c23)c1	16.3%	7.25% (active)	69%	26.5%	43.9%	65.2%	58%	–	59.3%	–
CCOC(=O)C1=C(N)N(c2ccccc2)C2=C(C(=O)CC(C)(C)C2)C1c1ccc([N+](=O)[O-])cc1 (stereo unspecified)	66.4%	82.6%	101%	97.3%	105%	108%	121%	–	98.2%	–
COc1cc(/C=C/C(=O)c2nnn(-c3ccc(Cl)cc3)c2C)cc(OC)c1OC	5.48% (active)	-7.65% (active)	–	34.7%	59.4%	59.3%	22.9%	–	8.27% (active)	31.8%
O=c1[nH]c2ccccc2cc1CSc1nccc(-c2ccc3ccccc3c2)n1	20.6%	52.1%	93.7%	80.3%	84.3%	89.9%	102%	–	41.7%	–
C=C1CCC2C3(C)COC(c4cccc(F)c4)OC3CCC2(C)C1C/C=C1/C(=O)OCC1O (stereo unspecified)	9.74% (active)	10.5%	22.1%	-0.215% (active)	60.5%	-24% (active)	-71.8% (active)	–	-18% (active)	–
C#CCOc1cc(N(CC)CC)ccc1C(C(=O)NC(C)(C)C)N(C(=O)C1CCc2cc(F)ccc2O1)c1ccc(F)c(Cl)c1 (stereo unspecified)	35%	38.3%	82.7%	57.8%	73.1%	70.5%	57.7%	75.2%	72.9%	–
CC(C)CSc1nc(NCCc2c[nH]c3ccccc23)c(C#N)c(-c2ccccc2)n1	-10.2% (active)	35.8%	–	77.2%	86.7%	104%	93.5%	48.2%	53.5%	76.9%
CC1=C(C(=O)c2ccccc2)C(c2cccc3ccccc23)n2c(nc3ccccc32)N1 (stereo unspecified)	43.7%	83.9%	68.4%	75.6%	57.4%	86.5%	59%	–	43.3%	–
Cn1cc(-c2nc(N)nnc2-c2c[nH]c3ccc(Br)cc23)c2cccnc21	29.1%	45%	–	71.1%	61.8%	46.2%	29.2%	33.9%	78.7%	47.9%
Cc1cc(=O)oc2cc(OCCOc3ccc(/C=C/C(=O)Nc4ccccc4N)cc3)ccc12	–	1.06% (active)	39.2%	41.2%	11.1%	38.7%	20.3%	40.6%	16.4%	38.5%
CC(C)CSc1nc(NCCc2c[nH]c3ccccc23)c(C#N)c(-c2ccc(F)cc2)n1	3.42% (active)	31.5%	–	72.8%	57.9%	78.3%	76.9%	39.6%	39.9%	–
Cc1cc2nc3c4ccccc4n(CC4=NCCN4)c3nc2cc1C	0.0191% (active)	–	-76.9% (active)	-0.803% (active)	15.6%	16.1%	55.2%	76.4%	18.6%	-21.1% (active)
COc1cc2c(c(OC)c1OC)C(=O)CC(c1cccc(NC(=O)c3cccc([N+](=O)[O-])c3)c1)O2 (stereo unspecified)	–	8.29% (active)	79.3%	27.1%	64.2%	27%	19.4%	25.1%	14.5%	10.2%
O=C(Cn1c2c(sc1=O)[C@H]1[C@@H](O)[C@@H](O)[C@H](O)[C@@H]1CS2)N1CCOCC1	99.6%	–	–	102%	94.1%	105%	105%	93.3%	104%	108%
CN1CCN(c2ccc(C(=O)/C=C/c3ccc(Br)cc3)cc2)CC1	–	-0.714% (active)	39.5%	61%	15.8%	39.4%	17.7%	89.6%	45.1%	2.63% (active)
Cc1ccc(/C=C/c2n(Cc3ccc4ccccc4c3)c3ccccc3[n+]2Cc2ccc3ccccc3c2)cc1	-34.2% (active)	-71% (active)	–	-70.5% (active)	-87.1% (active)	-76% (active)	-83.3% (active)	–	-48.1% (active)	–
COc1cc(OC)c2c3nc4cc(C)c(C)cc4nc3n(CCN(C)C)c2c1	0.994% (active)	–	73.1%	63.3%	103%	55.5%	97.7%	84.2%	3.26% (active)	-0.293% (active)
COc1cc(OC)cc(-c2cc3ccc(N(C)C)cc3c(=O)[nH]2)c1	–	29.2%	45.5%	72.6%	40.2%	29.3%	4% (active)	47.3%	0.753% (active)	5.26% (active)
CC(=O)NNc1ccc2nnc(-c3ccccc3)n2n1	–	115%	113%	109%	110%	108%	95.4%	100%	104%	100%
COc1cc2c(c(OC)c1OC)C(=O)CC(c1cccc(NC(=O)c3cc(NC(=O)[C@H](C)N)ccc3Cl)c1)O2 (stereo partly specified)	–	4.69% (active)	88%	44.4%	102%	70.3%	25.7%	66.9%	11.1%	9.03% (active)
CC(=O)Oc1ccc(/C=C/C(=O)N[C@@H](Cc2ccccc2)C(O)C(=O)NCc2ccccc2)cc1OC(C)=O (stereo partly specified)	–	69.8%	113%	77.3%	91.5%	62.5%	84.7%	84.8%	104%	75.9%
